Here are results for eleven compounds from PubChem BioAssay.

Active and inactive are the calls of the source.

Assay [1] can be described thus: binders of probe aFSTL3 on microarray, primary screen, stem cell growth factor project, biochemical, small-molecule microarray, fluorescence 635/667 (AID 1064).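 Note: measures binding of the biotinylated anti-FSTL3 antibody to printed compounds.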 To be noted: higher = more signal.
Assay [2] in a line: binders from COS7 lysate, DM2A8 probe, primary screen, torsin A project, cell lysate, small-molecule microarray, fluorescence 635/667 (AID 1065). To be noted: higher = more signal, COS7 lysate expressing mutant human TOR1A.
The nature of assay [3]: binders of probe aFGF2 on microarray, primary screen, stem cell growth factor project, biochemical, small-molecule microarray, fluorescence 635/667 (AID 1067).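 Note: measures binding of biotinylated aFGF2 protein to printed compounds on slides; z-score merges feature fluorescence and signal-to-noise across triplicate slides.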 To be noted: higher = more signal.
Assay [4] can be described thus: binders of probe aFGF10 on microarray, primary screen, stem cell growth factor project, biochemical, small-molecule microarray, fluorescence 635/667 (AID 1071).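 Note: score merges 667 nm spot intensity and signal to noise from triplicate slides.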 To be noted: higher = more signal.
In assay [5] the target is Neurogenic locus notch homolog protein 2 (Homo sapiens) (UniProt Q04721). Description: Notch2 binders on small-molecule microarrays, primary screen, biochemical, small-molecule microarray, 635 nm fluorescence, stem cell growth factors (AID 1073). The conditions noted are these: Notch2 binding, higher = more signal.
Sequence of Neurogenic locus notch homolog protein 2 (Homo sapiens) (Q04721 whole entry, looked up, canonical isoform): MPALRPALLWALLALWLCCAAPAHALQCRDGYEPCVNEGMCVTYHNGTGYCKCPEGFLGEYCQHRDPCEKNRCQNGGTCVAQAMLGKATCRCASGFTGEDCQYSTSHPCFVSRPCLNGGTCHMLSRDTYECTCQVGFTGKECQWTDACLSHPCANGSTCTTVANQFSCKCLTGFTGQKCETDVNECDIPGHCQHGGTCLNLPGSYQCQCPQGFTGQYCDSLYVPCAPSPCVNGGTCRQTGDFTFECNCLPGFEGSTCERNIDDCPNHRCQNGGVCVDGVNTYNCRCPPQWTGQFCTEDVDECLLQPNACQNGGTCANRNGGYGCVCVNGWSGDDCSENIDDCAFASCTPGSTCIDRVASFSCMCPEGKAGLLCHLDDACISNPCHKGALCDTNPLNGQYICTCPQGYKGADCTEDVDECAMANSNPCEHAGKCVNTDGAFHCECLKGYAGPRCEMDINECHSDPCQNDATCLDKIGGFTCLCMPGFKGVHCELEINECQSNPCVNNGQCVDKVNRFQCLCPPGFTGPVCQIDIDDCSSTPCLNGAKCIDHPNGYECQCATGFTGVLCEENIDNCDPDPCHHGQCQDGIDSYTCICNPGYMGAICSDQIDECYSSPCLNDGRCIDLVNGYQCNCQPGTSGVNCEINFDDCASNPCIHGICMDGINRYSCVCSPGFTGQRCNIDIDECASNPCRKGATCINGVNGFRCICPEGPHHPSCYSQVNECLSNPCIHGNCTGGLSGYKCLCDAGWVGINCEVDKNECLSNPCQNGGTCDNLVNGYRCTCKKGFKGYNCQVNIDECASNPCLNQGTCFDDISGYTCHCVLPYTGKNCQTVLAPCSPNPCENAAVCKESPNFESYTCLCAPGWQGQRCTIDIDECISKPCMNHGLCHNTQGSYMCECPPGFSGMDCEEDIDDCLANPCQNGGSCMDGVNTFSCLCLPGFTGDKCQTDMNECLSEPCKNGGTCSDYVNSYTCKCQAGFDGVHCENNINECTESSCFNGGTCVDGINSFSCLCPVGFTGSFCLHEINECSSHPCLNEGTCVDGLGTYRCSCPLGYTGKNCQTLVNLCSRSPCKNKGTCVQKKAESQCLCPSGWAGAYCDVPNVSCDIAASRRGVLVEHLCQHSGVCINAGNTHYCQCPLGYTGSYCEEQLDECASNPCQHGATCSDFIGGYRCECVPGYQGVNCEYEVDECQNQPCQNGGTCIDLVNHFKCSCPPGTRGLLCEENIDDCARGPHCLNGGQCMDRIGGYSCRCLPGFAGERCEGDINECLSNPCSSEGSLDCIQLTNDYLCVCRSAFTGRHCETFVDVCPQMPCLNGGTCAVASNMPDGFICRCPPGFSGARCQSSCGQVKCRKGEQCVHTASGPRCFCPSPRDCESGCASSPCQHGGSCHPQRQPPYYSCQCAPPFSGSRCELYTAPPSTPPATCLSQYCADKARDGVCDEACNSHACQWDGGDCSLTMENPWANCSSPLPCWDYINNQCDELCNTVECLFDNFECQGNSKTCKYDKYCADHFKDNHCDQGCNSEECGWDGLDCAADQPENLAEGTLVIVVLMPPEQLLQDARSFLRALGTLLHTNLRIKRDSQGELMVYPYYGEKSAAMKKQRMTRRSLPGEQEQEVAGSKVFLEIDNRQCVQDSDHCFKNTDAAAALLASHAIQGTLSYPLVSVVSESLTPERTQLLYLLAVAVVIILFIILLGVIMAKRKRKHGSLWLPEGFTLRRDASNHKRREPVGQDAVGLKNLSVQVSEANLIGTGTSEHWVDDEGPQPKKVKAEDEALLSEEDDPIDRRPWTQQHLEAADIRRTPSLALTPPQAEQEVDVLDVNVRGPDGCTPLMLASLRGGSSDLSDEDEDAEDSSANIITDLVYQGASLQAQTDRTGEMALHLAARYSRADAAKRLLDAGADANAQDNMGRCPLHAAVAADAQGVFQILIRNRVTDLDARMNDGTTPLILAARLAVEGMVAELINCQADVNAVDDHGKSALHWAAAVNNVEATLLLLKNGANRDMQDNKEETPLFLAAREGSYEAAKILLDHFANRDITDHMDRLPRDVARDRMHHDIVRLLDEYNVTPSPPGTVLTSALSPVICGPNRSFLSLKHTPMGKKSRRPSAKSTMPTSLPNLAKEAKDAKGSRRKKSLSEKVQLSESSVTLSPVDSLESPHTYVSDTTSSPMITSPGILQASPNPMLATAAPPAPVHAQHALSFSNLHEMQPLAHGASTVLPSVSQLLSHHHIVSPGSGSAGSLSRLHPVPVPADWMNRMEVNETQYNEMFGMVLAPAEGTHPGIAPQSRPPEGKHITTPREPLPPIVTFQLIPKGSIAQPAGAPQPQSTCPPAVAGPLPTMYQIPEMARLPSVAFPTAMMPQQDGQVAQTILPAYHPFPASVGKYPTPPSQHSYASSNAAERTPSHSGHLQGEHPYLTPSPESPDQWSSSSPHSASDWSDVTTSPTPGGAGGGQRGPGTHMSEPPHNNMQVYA
Assay [6] concerns the target Pro-neuregulin-1, membrane-bound isoform (Homo sapiens) (UniProt Q02297). The assay can be described thus: NRG1 binders on small-molecule microarrays, primary screen, psychiatric disease protein project, biochemical, small-molecule microarray, fluorescence 635/667 (AID 1075).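 Note: score combines 667 nm spot fluorescence with signal to noise.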 To be noted: NRG1 binding, 635 nm fluorescence, higher = more signal.
Assay [7] concerns Neuregulin-1 EGF-like domain. The assay can be described thus: binders of neuregulin-1 EGF-like domain, primary screen, biochemical, small-molecule microarray, 635 nm fluorescence (AID 1081).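 Note: binding of the protein to compounds printed on small-molecule microarray slides.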 To be noted: small-molecule microarray binding, higher = more signal.
The nature of assay [8]: FRG1 promoter luciferase signal modulators, primary screen, FRG1 inhibition for FSHD, cell-based, C2C12 myotubes, firefly/Renilla luciferase, luminescence (AID 1084). The conditions noted are these: higher = more signal, called active from +8 up or from −8 down.
Assay [9] in a line: binders of probe aFST on microarray, primary screen, stem cell growth factor project, biochemical, small-molecule microarray, fluorescence 635/667 (AID 1086).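 Note: score merges 667 nm fluorescence with signal-to-noise of each printed compound spot.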 The conditions noted are these: higher = more signal.
Assay [10] in a line: binders of probe aHhip on microarray, primary screen, stem cell growth factor project, biochemical, small-molecule microarray, fluorescence 635/667 (AID 1087).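 Note: score merges spot fluorescence at 667nm with spot signal to noise ratio.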 The conditions noted are these: higher = more signal.

Sequence of Pro-neuregulin-1, membrane-bound isoform (Homo sapiens) (Q02297 whole entry, looked up, the tested form may be a part, canonical isoform): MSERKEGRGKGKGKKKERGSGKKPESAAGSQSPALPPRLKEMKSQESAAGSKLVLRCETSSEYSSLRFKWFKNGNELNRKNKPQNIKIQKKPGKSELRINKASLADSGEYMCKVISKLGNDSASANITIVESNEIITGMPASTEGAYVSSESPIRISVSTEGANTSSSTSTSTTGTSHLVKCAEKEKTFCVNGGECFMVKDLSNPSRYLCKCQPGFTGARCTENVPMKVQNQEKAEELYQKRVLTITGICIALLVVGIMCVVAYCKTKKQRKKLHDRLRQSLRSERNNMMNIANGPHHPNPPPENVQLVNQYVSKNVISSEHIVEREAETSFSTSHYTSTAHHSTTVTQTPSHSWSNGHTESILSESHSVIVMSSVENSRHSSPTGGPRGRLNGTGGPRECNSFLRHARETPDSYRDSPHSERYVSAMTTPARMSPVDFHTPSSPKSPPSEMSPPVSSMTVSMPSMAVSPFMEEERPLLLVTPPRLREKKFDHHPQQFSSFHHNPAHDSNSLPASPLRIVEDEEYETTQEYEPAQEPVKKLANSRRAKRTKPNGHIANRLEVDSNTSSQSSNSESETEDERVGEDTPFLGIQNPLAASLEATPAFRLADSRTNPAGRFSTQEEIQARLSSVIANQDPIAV

On to `C=C(C(=O)CC[C@@H](OC(=O)c1ccccc1-c1ccccc1C(=O)O)c1ccc(OCCO)cc1)C(C)C`, for which the composite z-score in assay [1] is -0.49; in assay [2], 0.235; in assay [3], 0.0129; in assay [4], 1.11; in [5] it was 0.52; in assay [6] it was 0.551. Also, the figures for the composite z-score in assay [7], in [9] and in [10] were 0.512, 0.136 and 0.245, respectively. In assay [8], the z-score was 2.12 (inactive).

`C=CC[C@H](O)c1ccc(O)c2ccccc12`: the composite z-score in assay [1] was -0.112; in assay [2] it was 0.821; in assay [3], -0.0558; in assay [4] it was 0.513; in assay [5], 0.61; in [6] it was 0.826. The results for the composite z-score in [7], in [9] and in assay [10] were 1.3, 0.193 and 0.0749, respectively. Besides, in assay [8], the z-score is -0.0666 (inactive).

`COCCCNC(=O)[C@]1(Cc2ccccc2N=[N+]=[N-])N=C(c2ccc(OCCCO)cc2)O[C@@H]1c1ccccc1`: the composite z-score was 0.522 in assay [1]; 1 in assay [2]; 0.286 in assay [3]; 0.232 in [4]; 1.4 in [5]; 1.73 in [6]. Besides, the composite z-score in [7] was found to be 1.27; in [9], 1.14; in assay [10], 0.547. For the same compound, the z-score in assay [8] is -2.74 (inactive).

As to `CS(=O)(=O)CCOC(=O)C1=CC(CCCO)=CC(C2CC2)N(Cc2sc3ccccc3c2Cl)C=C1C(=O)OCCS(C)(=O)=O` (stereo not given), the composite z-score was -0.143 in assay [1]; 0.0105 in assay [2]; 0.0498 in [3]; 0.4 in assay [4]; 1.36 in [5]; 1.92 in [6]. For the same compound, the composite z-score in assay [7] is 1.18; in assay [9], 0.903; in assay [10], -0.134. In addition, in [8], the z-score is -0.133 (inactive).

On to `CC(=O)NCCCC[C@@H]1NC(=O)[C@H]2C[C@@H](C(=O)O)[C@@H](c3cccc(OCCO)c3)N2C1=O`, for which the composite z-score is -0.318 in assay [1]; 1.1 in assay [2]; 0.0761 in [3]; 0.841 in [4]; 1.15 in [5]; 1.14 in assay [6]. For the same compound, the composite z-score in assay [7] is 1.18; in assay [9] it was 0.491; in assay [10] it was -0.0862. In addition, the z-score in assay [8] was 0.618 (inactive).

With `[N-]=[N+]=NCc1ccccc1[C@H]1OC(c2ccc(OCCCO)cc2)=N[C@@]1(Cc1ccccc1N=[N+]=[N-])C(=O)N1CCOCC1`, the composite z-score in assay [1] is 0.439; in [2], -0.154; in [3] it was 0.156; in [4], 0.383; in assay [5], 1.55; in assay [6] it was 1.96. Further, the composite z-score is 1.21 in assay [7], 1.07 in assay [9] and -0.0994 in assay [10]. The z-score in [8] was -1.31 (inactive).

On to `O=C1O[C@@H](c2ccccc2)[C@@H](c2ccccc2)N2[C@@H](c3ccc(OCCO)cc3)[C@]3(C(=O)Nc4ccc(C#CC5=CCCCC5)cc43)[C@@H](C(=O)Nc3nc4ccccc4s3)[C@H]12`, for which the composite z-score was -0.574 in assay [1]; 0.0484 in assay [2]; -0.357 in assay [3]; 0.3 in [4]; 0.91 in [5]; 0.744 in assay [6]. The composite z-score in [7] was 0.651; in [9], -1.06; in [10] it was -1.07. In addition, the z-score in assay [8] was 4.67 (inactive).

For the compound `C=CCNC(=O)[C@@H]1[C@H]2C(=O)O[C@H](c3ccccc3)[C@H](c3ccccc3)N2[C@H](c2ccc(OCCO)cc2)[C@@]12C(=O)Nc1ccc(C#CCNC(N)=O)cc12`, the composite z-score in assay [1] was 0.18; in [2], -0.262; in [3], -0.22; in assay [4] it was 0.169; in assay [5] it was -1.01; in assay [6], 0.43. The results for the composite z-score in assay [7], in assay [9] and in [10] were 0.184, 0.675 and -0.191, respectively. For the same compound, the z-score in [8] was 0.243 (inactive).

Turning to `O=C/C=C/c1ccc(-c2ccccc2)cc1`, the composite z-score in assay [1] was 0.4; in [2], -0.0761; in assay [3], -0.0785; in assay [4], 0.182; in [5] it was -0.327; in [6] it was -0.727. In addition, the composite z-score in assay [7] was -0.836; in assay [9], -0.0543; in assay [10], 0.21. In assay [8], the z-score is 2.7 (inactive).

Turning to `CCOC(=O)C1=CC[C@@H](c2ccccc2)N(S(=O)(=O)c2ccc(C)cc2)[C@@H]1C#N`, the composite z-score in assay [1] is -0.182; in assay [2], -0.0258; in assay [3] it was 0.0056; in assay [4], 0.388; in assay [5], 1.25; in assay [6] it was 1.11. Moreover, the composite z-score in [7] came out at 1.05; in [9], 0.158; in assay [10], 0.0505. In assay [8], the z-score was -0.823 (inactive).

As to `C=C(C(=O)CC[C@@H](OC(=O)c1ccccc1-c1ccccc1C(=O)O)c1ccc(CO)o1)C(C)C`, the composite z-score is -0.422 in [1]; 1.18 in [2]; -0.087 in assay [3]; 1.03 in assay [4]; 0.0438 in assay [5]; 0.115 in assay [6]. Also, the values for the composite z-score in assay [7], in assay [9] and in assay [10] were 0.445, 0.379 and -0.0645, respectively. In assay [8], the z-score was 0.0639 (inactive).
